The record followed here is the OligoGym collection.
Further: reference of the scale not given here.

This assay has as its target GPRC5C. The assay can be described thus: pooled miR-30 sensor sort-seq; sequence = guide strand. The conditions noted are these: shRNA.
For TGATGTCGTAAGCTCCTTCGGA, the sensor-assay potency score (higher = more potent) was -0.537.
As for TTCGGACGGAACTTTGTGCATC, the sensor-assay potency score (higher = more potent) is -0.913.
Consider TTCTTGCCGTCTTTCGGCGGTG, for which the sensor-assay potency score (higher = more potent) was -1.04.
Consider ATGGTGAGCACAAACGTGGTGA, for which the sensor-assay potency score (higher = more potent) is -0.43.
With AAGACCTGAGAGTTCTTGCCGT the figure was 0.1; with TAGTACAGGGGGTTGAGGCCTT, 0.25; with ATGATGGTGAGCACAAACGTGG, -1.32.
With TCGTAAGCTCCTTCGGACGGAA, the sensor-assay potency score (higher = more potent) is -0.916.
Next, TGAGGTTGCAGGAATCTCCAGA: 0.399.
On to TCACAGAGGAGCAAGATCCAGG, for which the sensor-assay potency score (higher = more potent) is -0.72.
Next, TCCTTCGGACGGAACTTTGTGC: -0.974.
Take TTGGTGTCCTGCACAAAGGGGA: the sensor-assay potency score (higher = more potent) was -0.48.
